High-throughput results from PubChem BioAssay.
This is a sample that favours compounds with a hit; in the whole collection about 7.6% have one here.
Giardia killer = Small Molecules that selectively kill Giardia lamblia: qHTS. Giardia lamblia trophozoite viability. activity change, % at 7.66 µM, hits read low. 0.15% of 340,000 active; in the data active means activity change below about -80%; inconclusive means between about -30% and that limit;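 further: parasites exposed to compound for two days anaerobically before the ATP read; on the % scale 0 is the no-effect control and ±100 the full control effect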
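Compounds were tested on trophozoites seeded at 100 cells/well and held 48 hrs at 37 deg C anaerobically. An ATP-based luminescent kit measured the remaining live cells.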
p53 reactivation = qHTS assay for re-activators of p53 using a Luc reporter; H1299 p53-A138V BP100-luciferase reporter, luminescence, 24 h; Potency, µM (top dose mostly 92.2 µM), for the others: at the highest dose activity change, positive = activation, hits mostly activators; 0.063% of 320,000 active; further: potency means the concentration at half of the fitted maximal effect; % of control where 0% means no effect; nearly all actives have a fitted effect of over 45% in size
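p53-null H1299 cells stably carrying temperature-sensitive p53-A138V and a BP100-luciferase reporter were pinned with compounds (4-point, 1:5 series) and held 24 hrs at 37 deg C. Luminescence was read 10 min after detection reagent.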
ELG1 DNA repair = qHTS screen for small molecules that inhibit ELG1-dependent DNA repair in human embryonic kidney (HEK293T) cells expressing luciferase-tagged ELG1; HEK293T ELG1-luciferase reporter, luminescence, 16 h; DNA damage induced by 5-fluorouridine; 2.3% of 330,000 active; Potency, µM (titrated, usually from 46.1 µM), inactives show at the top dose activity change, negative = inhibition, hits mostly inhibitors; AID 504467, 2011; further: potency means the concentration at half of the fitted maximal effect; on the % scale 0 is the no-effect control and ±100 the full control effect; nearly all actives have a fitted effect of over 55% in size
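Overnight (16 hr) co-exposure of 2,000 cells/well to 5-fluorouridine and compound at 37 °C preceded detection. Luciferase was quantified via ONE-Glo luminescence; loss of signal denotes inhibition.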
BRCA1 expr act = qHTS Assay to Identify Small Molecule Activators of BRCA1 Expression; MCF7-BRCA1-FFLuc reporter, luminescence, 48 h; response scale: scaled: vehicle 0%, 10 µM genistein 100%; Potency, µM (highest dose often 46.1 µM), for inactives: at the top dose activation, usual class: activators; 1.1% of 380,000 active; further: potency means the concentration at half of the fitted maximal effect; nearly all actives have a fitted effect of over 80% in size
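48 h compound treatment of MCF7-BRCA1-FFLuc cells (phenol-red free MEM, 37 °C), then 15 min with luciferase substrate and luminescence imaging.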
RORg inh = qHTS for inhibitors of ROR gamma transcriptional activity; Nuclear receptor ROR-gamma (Mus musculus), P51450; Drosophila S2 Gal4-RORgamma UAS-luciferase reporter, 20 h; Potency, µM (top dose mostly 53.6 µM), for inactives: at the highest dose activity change, negative = inhibition, actives largely listed as inhibitors; 5.4% of 310,000 active; AID 2551, 2010; further: potency means the concentration at half of the fitted maximal effect; on the % scale 0 is the no-effect control and ±100 the full control effect; nearly all actives have a fitted effect of over 60% in size
Target sequence (P51450 whole entry, looked up, the tested form may be a part): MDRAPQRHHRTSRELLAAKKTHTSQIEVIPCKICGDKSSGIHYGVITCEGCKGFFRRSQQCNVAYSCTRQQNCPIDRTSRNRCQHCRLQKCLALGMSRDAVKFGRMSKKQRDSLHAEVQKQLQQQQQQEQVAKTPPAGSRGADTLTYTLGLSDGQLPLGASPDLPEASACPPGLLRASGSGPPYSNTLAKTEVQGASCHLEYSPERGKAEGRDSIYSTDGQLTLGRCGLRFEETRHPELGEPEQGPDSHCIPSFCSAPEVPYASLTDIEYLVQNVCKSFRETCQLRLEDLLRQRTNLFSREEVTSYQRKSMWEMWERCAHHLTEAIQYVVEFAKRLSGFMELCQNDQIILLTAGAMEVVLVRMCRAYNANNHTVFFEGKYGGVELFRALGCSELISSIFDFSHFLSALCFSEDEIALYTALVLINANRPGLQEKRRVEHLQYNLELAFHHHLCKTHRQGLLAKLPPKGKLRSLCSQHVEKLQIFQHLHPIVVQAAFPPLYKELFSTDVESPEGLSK
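A Gal4/UAS one-hybrid system in insect cells: metallothionein-promoter Gal4–ROR gamma fusion plus Photinus luciferase reporter. Copper sulfate 700 uM final, 20 hr ambient incubation, luminescent detection after 10 min with reagent.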
Gal4-VP16 FLuc = VP16 counterscreen qHTS for inhibitors of ROR gamma transcriptional activity | Drosophila S2 Gal4-VP16 UAS-luciferase, luminescence, 20 h | Potency, µM (titrated, usually from 53.6 µM), without a hit: at the highest dose activity, negative = inhibition, actives largely listed as inhibitors | 3.5% of 310,000 active | AID 2546, 2010;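 further: Gal4-VP16 expression switched on by copper sulfate through the metallothionein promoter; potency means the concentration at half of the fitted maximal effect; on the % scale 0 is the no-effect control and ±100 the full control effect; nearly all actives have a fitted effect of over 50% in size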
Starred values were filed as active, the others as inactive; ? = inconclusive; / = not tested or not shown; [ ] = remark or other dose. Unless noted, the call rests on the fitted dose curve; in most records, active means well fitted curve in the direction sought with a large enough effect; inconclusive means small, poorly fitted or top-dose-only effect, or another doubt; inactive means no such curve, though single readings can be large; an effect the other way counts as inactive or inconclusive.

SMILES	Giardia killer	p53 reactivation	ELG1 DNA repair	BRCA1 expr act	RORg inh	Gal4-VP16 FLuc
Cc1cc(/C=C2\SC(=S)NC2=O)c(C)n1-c1ccccc1	-15.8	?	?	?	10µM*	?
Cc1cc(O)c(C(=O)/C=C/c2cccc([N+](=O)[O-])c2)c(=O)o1	-3.0	0.2%	1.1%	-27.8%	-1.7%	-7.9%
O=C(NCc1ccccc1Cl)C1CCN(C(=O)c2sccc2-n2cccc2)CC1	-20.7	-2.3%	?	-9.3%	17.4%	1.1%
CC(=O)c1cnc(Nc2cccc(Cl)c2Cl)s1	3.7	1.4%	?	10µM*	16.4%	-4.5%[10 µM]
Cc1ccc(OC(=O)c2cccc(S(=O)(=O)N(C)C)c2)c(-n2nc3ccccc3n2)c1	10.5	?	?	?	-33.2%	3.9%
O=C(CCCN1C(=O)/C(=C\c2ccccc2)SC1=S)Nc1ccc(C(=O)O)cc1	12.1	2.4%	-13.5%	-47.6%	-4.9%	-7.8%
O=C(CN1CCN(c2cccc(Cl)c2)CC1)Nc1ccc([N+](=O)[O-])cc1C(=O)Nc1ccccc1F	-5.6	-1.5%	14.6µM*	-21.1%	34.4%	-8.6%
N#C/C(=C(/O)COC(=O)CCC1CCCCC1)c1nc2ccccc2[nH]1	6.4	8.2%	17.9%	-2.8%	11.2µM*	10µM*
Oc1ccc(Br)cc1-c1nc2cnccn2c1NC1CCCCC1	4.0	-2.8%	-10.6%	-3.4%	12.6µM*	?
CCc1sc(C(=O)N2CCN(c3ncccn3)CC2)cc1Br	-8.2	-8.7%	-0.2%	0.7%	1.9%	-0.2%
COc1ccccc1CCNS(=O)(=O)CCNC(=O)c1ccccc1	26.5	-1.4%	-8.7%	-29.6%	/	/
Cc1ccc(C)c(NC(=S)NC(NC(=O)OCc2ccccc2)C(Cl)(Cl)Cl)c1 (configuration not stated)	15.7	-1.0%	0.0%	-34.0%	14.1µM*	?
Cc1[nH]c2ccc(C(=O)OC(C)C(=O)NCc3ccccc3)cc2c1C (configuration not stated)	-9.5	-2.3%	?	-72.7%	/	/
CC(=O)Nc1ccc(NC(=O)COC(=O)c2ccc([N+](=O)[O-])o2)cc1	-2.5	14.5%	28.6%	-1.1%	/	/
CS(=O)(=O)OCC(O)C(O)COS(C)(=O)=O (configuration not stated)	/	/	/	/	8.7%	0.2%
Cc1ccc(NC(=S)N2CCCC2)cc1Cl	9.0	-0.5%	22.5%	27.4%	15.8µM*	?
CCc1ccc(-c2nc(SCC(=O)N(CC)C3CCS(=O)(=O)C3)n[nH]2)cc1 (configuration not stated)	-4.1	23.4%	?	45.5%	/	/
Cc1csc(SCC(=O)Nc2sccc2C(N)=O)n1	10.8	4.1%	?	6.31µM*	29.8%	-16.3%
CCC(c1nnnn1-c1ccc2c(c1)OCCO2)N1CCN(c2ccccc2)CC1 (configuration not stated)	/	/	/	-4.2%	/	/
O=C(CCC(=O)Nc1cccc(Cl)c1)N/N=C/c1cc([N+](=O)[O-])ccc1O	0.0	-2.2%	?	-59.4%	11.2µM*	?
Cc1cnc(NC(=O)c2ccc(OCC3CCCO3)cc2)s1 (configuration not stated)	?	-8.5%	?	-26.1%	7.94µM*	?
COc1ccccc1C(=O)c1cc2ccc(O)cc2oc1=O	10.4	6.2%	?	25.4%	20µM*	10.2%
Oc1cccc2c(-c3nn[nH]n3)ccnc12	16.4	0.8%	1.8%	11.4%	/	/
Cc1ccc(S(=O)(=O)N2CCN(CC(O)COc3ccccc3)CC2)cc1 (configuration not stated)	5.8	-1.5%	-21.1%	-4.9%	11.4%	-2.0%
